Experimental data: PMC5540273 (PLoS ONE, 2017)

Tests used:
Settings in all cases: concentration: 1 μM, replicates: in singlicate; n = 1
[1] = test system: KIT-autoinhibited
[2] = test system: KIT
[3] = test system: LATS1
[4] = test system: LATS2
[5] = test system: LCK
[6] = test system: LIMK1
[7] = test system: LIMK2
[8] = test system: T1, LKB1
T1 construct: gene STK11

[9] = test system: T2, LOK
T2 construct: gene STK10

[10] = test system: LRRK2
[11] = test system: LTK
[12] = test system: LYN
[13] = test system: T3, LZK
T3 construct: gene MAP3K13

[14] = test system: MAK
[15] = test system: MAP3K15
[16] = test system: MAP3K1
[17] = test system: MAP3K2
[18] = test system: MAP3K3
[19] = test system: MAP3K4
[20] = test system: MAP4K2
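Also: KINOMEscan kinase panel screen.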

| SMILES | %Inh [1] [%] | %Inh [2] [%] | %Inh [3] [%] | %Inh [4] [%] | %Inh [5] [%] | %Inh [6] [%] | %Inh [7] [%] | %Inh [8] [%] | %Inh [9] [%] | %Inh [10] [%] | %Inh [11] [%] | %Inh [12] [%] | %Inh [13] [%] | %Inh [14] [%] | %Inh [15] [%] | %Inh [16] [%] | %Inh [17] [%] | %Inh [18] [%] | %Inh [19] [%] | %Inh [20] [%] |
| --- | --- | --- | --- | --- | --- | --- | --- | --- | --- | --- | --- | --- | --- | --- | --- | --- | --- | --- | --- | --- |
| Cc1ccc(NC(=O)c2ccnc(N3CCN(C)CC3)c2)cc1-c1ccc(C(=O)NCC2CC2)cc1 [GW775604] | 0 | 27 | 0 | 0 | 0 | 0 | 0 | 28 | 9 | 0 | 0 | 0 | 0 | 0 | 0 | 0 | 0 | 0 | 0 | 0 |
| [2H]C([2H])(c1cccc(C(F)(F)F)c1C)n1ccn2c(=O)nc(N3CCOCC3)cc12 [GSK2336394] | 0 | 14 | 11 | 0 | 25 | 15 | 0 | 0 | 0 | 0 | 19 | 0 | 0 | 17 | 0 | 0 | 5 | 0 | 25 | 0 |
| CCCCCc1nc2c(N)ncnc2n1CCCCC [SKF-97255] | 16 | 17 | 0 | 0 | 5 | 0 | 0 | 60 | 14 | 0 | 6 | 0 | 0 | 0 | 0 | 18 | 29 | 0 | 10 | 0 |
| CC(C)Oc1ccc2c(-c3ccnc(Nc4ccc(N5CCN(C)CC5)cc4)n3)cnn2n1 [GW696155] | 43 | 91.1 | 0 | 43 | 92.6 | 85 | 100 | 73 | 0 | 27 | 0 | 34 | 10 | 0 | 11 | 39 | 83 | 67 | 74 | 28 |
| c1ccc(-c2n[nH]cc2-c2ccnc3ccccc23)nc1 [GW271431] | 11 | 20 | 0 | 4 | 17 | 21 | 30 | 18 | 0 | 0 | 13 | 0 | 0 | 17 | 0 | 16 | 11 | 0 | 4 | 0 |
| COc1cc2c(cc1OCCN1CCN(C)CC1)ncc1c3ccc(C#N)cc3[nH]c21 | 71 | 83 | 0 | 20 | 57 | 0 | 0 | 29 | 33 | 98.8 | 0 | 19 | 11 | 21 | 61 | 0 | 0 | 0 | 0 | 54 |
| Cl.Oc1cccc(Nc2ccnc3cc(-c4ccncc4)ccc23)c1 [GW494601] | 32 | 99.8 | 6 | 0 | 98.7 | 0 | 6 | 0 | 31 | 75 | 69 | 86 | 36 | 61 | 0 | 1 | 76 | 70 | 0 | 88 |
| O=c1cc(N2CCOCC2)nc2n(Cc3cccc(C(F)(F)F)c3)ccn12 [GSK2297543] | 2 | 13 | 0 | 0 | 22 | 0 | 7 | 10 | 0 | 0 | 16 | 0 | 0 | 31 | 0 | 5 | 10 | 0 | 13 | 0 |
| Nc1nccc(-c2c(-c3ccc(F)cc3)ncn2C2CCN(CC(F)(F)F)CC2)n1 [SB-236560] | 11 | 0 | 0 | 69 | 0 | 5 | 0 | 0 | 2 | 0 | 100 | 13 | 7 | 29 | 0 | 0 | 0 | 0 | 0 | 0 |
| CN(C(=O)c1ccc(-c2cc(-c3c[nH]nc3-c3ccccn3)ccn2)cc1)C1CCOCC1 [GW810083] | 0 | 0 | 0 | 2 | 0 | 0 | 0 | 16 | 0 | 0 | 0 | 0 | 0 | 6 | 0 | 0 | 0 | 0 | 0 | 0 |
| Cc1c2ccc(N(C)c3ccnc(Nc4cccc(S(N)(=O)=O)c4)n3)cc2nn1Cc1ccccc1.Cl.Cl [GW787226] | 86 | 99.9 | 6 | 0 | 90.7 | 89 | 73 | 48 | 98.4 | 0 | 45 | 84 | 0 | 0 | 0 | 0 | 31 | 0 | 22 | 0 |
| CN1c2ccc(NCc3ccc(F)cc3)cc2-c2c(cnn2C)S1(=O)=O | 0 | 24 | 0 | 0 | 4 | 0 | 0 | 23 | 0 | 0 | 0 | 0 | 0 | 0 | 0 | 0 | 0 | 5 | 11 | 0 |
| COc1ccc(Nc2nccc(N3CCC(NC(=O)Nc4cc(C)ccc4C)C3)n2)cc1 (centres unmarked) [GSK1379741] | 0 | 25 | 0 | 0 | 0 | 0 | 0 | 0 | 0 | 0 | 7 | 73 | 0 | 28 | 0 | 11 | 5 | 0 | 23 | 0 |
| Nc1nc(-c2ccc3c(N)n[nH]c3c2)cc(N2CCCC2)n1 [GSK2227430] | 0 | 12 | 0 | 5 | 0 | 0 | 3 | 1 | 0 | 0 | 0 | 0 | 0 | 27 | 0 | 0 | 0 | 0 | 0 | 0 |
| O=C(Nc1cccc(-c2nn3ncccc3c2-c2ccnc(Nc3cccc(C(F)(F)F)c3)n2)c1)c1c(F)cccc1F [GSK299495] | 0 | 98.7 | 13 | 6 | 98.2 | 9 | 0 | 0 | 96.6 | 0 | 3 | 87 | 12 | 0 | 0 | 15 | 24 | 0 | 33 | 0 |
| O=C(NCCCN1CCOCC1)c1cccc(Nc2nccc(Nc3ccc(Oc4ccccc4)cc3)n2)c1 [GW663929] | 16 | 80 | 0 | 1 | 99.3 | 21 | 22 | 10 | 23 | 0 | 0 | 72 | 28 | 36 | 0 | 0 | 0 | 0 | 0 | 13 |
| COc1ccc(Nc2nccc(N3CCC(NC(=O)Nc4cccc(C(C)=O)c4)C3)n2)cc1 (centres unmarked) [GSK1379731] | 0 | 49 | 0 | 0 | 0 | 1 | 0 | 5 | 0 | 2 | 0 | 0 | 0 | 29 | 0 | 14 | 4 | 0 | 19 | 0 |
| Cl.Nc1ncnc2occ(-c3ccc(NC(=O)Nc4cc(C(F)(F)F)ccc4F)cc3)c12 [SB-707548] | 79 | 99.9 | 0 | 40 | 88 | 25 | 34 | 21 | 99.9 | 2 | 97.2 | 75 | 40 | 6 | 5 | 34 | 8 | 17 | 25 | 62 |
| COc1ccc(S(=O)(=O)NC2CCN(c3cc(C)nc(Nc4cccc(C#N)c4)n3)CC2)cc1.O=C(O)C(F)(F)F [GSK1653539] | 0 | 8 | 0 | 25 | 8 | 0 | 7 | 7 | 0 | 0 | 0 | 0 | 26 | 19 | 0 | 3 | 0 | 0 | 24 | 0 |
